14 compounds from PubChem BioAssay can be followed below.

The structures appear in SMILES notation. Active and inactive are the calls of the source.

Experiment [1] in a line: binders of probe aFSTL3 on microarray, primary screen, stem cell growth factor project, biochemical, small-molecule microarray, fluorescence 635/667 (AID 1064).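 Also: measures binding of the biotinylated anti-FSTL3 antibody to printed compounds.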 The note with it: higher = more signal.
Experiment [2] is described as follows: binders from COS7 lysate, DM2A8 probe, primary screen, torsin A project, cell lysate, small-molecule microarray, fluorescence 635/667 (AID 1065). The note with it: higher = more signal, COS7 lysate expressing mutant human TOR1A.
Experiment [3] can be described thus: binders of probe aFGF2 on microarray, primary screen, stem cell growth factor project, biochemical, small-molecule microarray, fluorescence 635/667 (AID 1067).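 Also: measures binding of biotinylated aFGF2 protein to printed compounds on slides; z-score merges feature fluorescence and signal-to-noise across triplicate slides.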 The note with it: higher = more signal.
Experiment [4] in a line: binders of probe aFGF10 on microarray, primary screen, stem cell growth factor project, biochemical, small-molecule microarray, fluorescence 635/667 (AID 1071).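 Also: score merges 667 nm spot intensity and signal to noise from triplicate slides.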 The note with it: higher = more signal.
The target of experiment [5] is Neurogenic locus notch homolog protein 2 (Homo sapiens) (UniProt Q04721). Nature of the experiment: Notch2 binders on small-molecule microarrays, primary screen, biochemical, small-molecule microarray, 635 nm fluorescence, stem cell growth factors (AID 1073). The note with it: Notch2 binding, higher = more signal.
Neurogenic locus notch homolog protein 2 (Homo sapiens), sequence (Q04721 whole entry, looked up, canonical isoform): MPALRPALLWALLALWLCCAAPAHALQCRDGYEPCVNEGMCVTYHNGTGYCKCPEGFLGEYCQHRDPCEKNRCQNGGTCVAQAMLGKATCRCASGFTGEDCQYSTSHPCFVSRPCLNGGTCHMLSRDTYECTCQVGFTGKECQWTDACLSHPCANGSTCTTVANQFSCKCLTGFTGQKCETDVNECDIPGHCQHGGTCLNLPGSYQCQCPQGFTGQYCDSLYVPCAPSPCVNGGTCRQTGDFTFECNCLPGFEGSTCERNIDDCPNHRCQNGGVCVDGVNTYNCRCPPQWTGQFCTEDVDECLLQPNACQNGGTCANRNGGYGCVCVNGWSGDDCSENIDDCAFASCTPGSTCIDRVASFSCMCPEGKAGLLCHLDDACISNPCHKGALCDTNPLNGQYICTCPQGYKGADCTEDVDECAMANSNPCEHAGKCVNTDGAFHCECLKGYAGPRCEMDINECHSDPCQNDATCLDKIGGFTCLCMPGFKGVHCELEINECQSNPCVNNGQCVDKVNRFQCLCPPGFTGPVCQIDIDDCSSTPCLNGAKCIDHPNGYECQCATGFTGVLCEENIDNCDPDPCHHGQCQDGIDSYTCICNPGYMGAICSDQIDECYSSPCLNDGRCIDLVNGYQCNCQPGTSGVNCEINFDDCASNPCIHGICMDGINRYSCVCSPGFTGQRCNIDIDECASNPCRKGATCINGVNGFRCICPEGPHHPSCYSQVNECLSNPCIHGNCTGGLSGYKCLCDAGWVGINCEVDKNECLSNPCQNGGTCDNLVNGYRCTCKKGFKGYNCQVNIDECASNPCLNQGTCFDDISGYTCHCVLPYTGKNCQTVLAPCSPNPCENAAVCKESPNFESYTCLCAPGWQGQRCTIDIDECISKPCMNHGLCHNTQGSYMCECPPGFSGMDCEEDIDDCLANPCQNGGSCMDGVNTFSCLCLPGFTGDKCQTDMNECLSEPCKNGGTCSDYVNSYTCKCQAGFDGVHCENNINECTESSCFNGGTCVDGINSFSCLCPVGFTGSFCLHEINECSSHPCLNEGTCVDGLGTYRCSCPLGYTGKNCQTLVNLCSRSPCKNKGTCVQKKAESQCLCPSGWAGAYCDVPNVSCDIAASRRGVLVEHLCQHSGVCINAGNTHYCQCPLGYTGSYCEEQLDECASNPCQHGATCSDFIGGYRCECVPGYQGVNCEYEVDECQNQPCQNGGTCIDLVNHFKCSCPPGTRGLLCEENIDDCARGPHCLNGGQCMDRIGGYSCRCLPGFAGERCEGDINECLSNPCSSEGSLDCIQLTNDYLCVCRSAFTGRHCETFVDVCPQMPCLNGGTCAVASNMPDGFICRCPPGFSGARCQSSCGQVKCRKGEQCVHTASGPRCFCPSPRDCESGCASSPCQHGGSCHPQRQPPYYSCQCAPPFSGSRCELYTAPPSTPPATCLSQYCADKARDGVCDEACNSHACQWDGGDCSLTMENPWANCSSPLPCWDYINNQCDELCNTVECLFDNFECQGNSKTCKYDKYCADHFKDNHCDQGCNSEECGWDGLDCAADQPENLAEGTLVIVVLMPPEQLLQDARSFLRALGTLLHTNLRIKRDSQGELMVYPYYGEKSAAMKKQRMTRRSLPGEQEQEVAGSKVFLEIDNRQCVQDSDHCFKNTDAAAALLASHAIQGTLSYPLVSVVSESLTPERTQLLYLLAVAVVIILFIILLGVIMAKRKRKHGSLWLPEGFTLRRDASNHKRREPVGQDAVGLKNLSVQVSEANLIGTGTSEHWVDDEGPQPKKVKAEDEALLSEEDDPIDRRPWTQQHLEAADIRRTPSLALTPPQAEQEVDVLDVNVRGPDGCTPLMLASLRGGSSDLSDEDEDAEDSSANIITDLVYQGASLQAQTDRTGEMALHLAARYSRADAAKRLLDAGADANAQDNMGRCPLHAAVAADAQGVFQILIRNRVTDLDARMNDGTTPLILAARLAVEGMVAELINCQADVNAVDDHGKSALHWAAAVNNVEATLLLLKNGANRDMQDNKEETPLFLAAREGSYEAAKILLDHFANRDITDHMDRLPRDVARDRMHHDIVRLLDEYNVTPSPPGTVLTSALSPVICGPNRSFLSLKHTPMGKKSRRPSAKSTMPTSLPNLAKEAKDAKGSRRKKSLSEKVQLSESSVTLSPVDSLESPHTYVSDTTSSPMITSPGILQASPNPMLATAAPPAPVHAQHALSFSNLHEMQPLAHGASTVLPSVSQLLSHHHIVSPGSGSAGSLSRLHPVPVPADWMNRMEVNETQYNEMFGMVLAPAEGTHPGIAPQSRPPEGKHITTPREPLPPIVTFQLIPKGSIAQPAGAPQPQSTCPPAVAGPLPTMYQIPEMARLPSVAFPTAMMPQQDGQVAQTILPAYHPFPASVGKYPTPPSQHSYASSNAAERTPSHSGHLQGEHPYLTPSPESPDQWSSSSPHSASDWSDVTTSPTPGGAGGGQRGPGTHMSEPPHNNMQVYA
Experiment [6] has as its target Pro-neuregulin-1, membrane-bound isoform (Homo sapiens) (UniProt Q02297). The experiment in a line: NRG1 binders on small-molecule microarrays, primary screen, psychiatric disease protein project, biochemical, small-molecule microarray, fluorescence 635/667 (AID 1075).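 Also: score combines 667 nm spot fluorescence with signal to noise.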 The note with it: NRG1 binding, 635 nm fluorescence, higher = more signal.
Experiment [7] concerns Neuregulin-1 EGF-like domain. Nature of the experiment: binders of neuregulin-1 EGF-like domain, primary screen, biochemical, small-molecule microarray, 635 nm fluorescence (AID 1081).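 Also: binding of the protein to compounds printed on small-molecule microarray slides.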 The note with it: small-molecule microarray binding, higher = more signal.
Experiment [8] is described as follows: FRG1 promoter luciferase signal modulators, primary screen, FRG1 inhibition for FSHD, cell-based, C2C12 myotubes, firefly/Renilla luciferase, luminescence (AID 1084). The note with it: higher = more signal, called active from +8 up or from −8 down.
The nature of experiment [9]: binders of probe aFST on microarray, primary screen, stem cell growth factor project, biochemical, small-molecule microarray, fluorescence 635/667 (AID 1086).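 Also: score merges 667 nm fluorescence with signal-to-noise of each printed compound spot.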 The note with it: higher = more signal.
Experiment [10] can be described thus: binders of probe aHhip on microarray, primary screen, stem cell growth factor project, biochemical, small-molecule microarray, fluorescence 635/667 (AID 1087).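 Also: score merges spot fluorescence at 667nm with spot signal to noise ratio.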 The note with it: higher = more signal.

Pro-neuregulin-1, membrane-bound isoform (Homo sapiens), sequence (Q02297 whole entry, looked up, the tested form may be a part, canonical isoform): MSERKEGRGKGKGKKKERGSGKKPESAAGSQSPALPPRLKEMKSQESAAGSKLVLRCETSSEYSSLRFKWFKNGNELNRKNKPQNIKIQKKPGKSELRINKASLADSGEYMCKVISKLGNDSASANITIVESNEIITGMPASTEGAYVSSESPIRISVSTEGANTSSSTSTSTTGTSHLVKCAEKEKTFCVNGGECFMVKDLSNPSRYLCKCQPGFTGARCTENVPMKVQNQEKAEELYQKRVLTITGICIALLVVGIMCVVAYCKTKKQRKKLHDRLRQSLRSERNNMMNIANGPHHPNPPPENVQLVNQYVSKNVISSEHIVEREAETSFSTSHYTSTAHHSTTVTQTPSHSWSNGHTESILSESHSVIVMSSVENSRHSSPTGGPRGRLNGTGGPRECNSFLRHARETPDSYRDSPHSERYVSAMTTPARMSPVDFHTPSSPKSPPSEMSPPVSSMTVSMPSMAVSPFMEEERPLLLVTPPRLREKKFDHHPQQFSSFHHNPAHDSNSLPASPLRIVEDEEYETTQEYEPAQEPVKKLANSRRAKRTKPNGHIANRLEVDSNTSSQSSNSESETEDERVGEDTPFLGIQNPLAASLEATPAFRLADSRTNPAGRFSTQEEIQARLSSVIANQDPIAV

With `CCOC(=O)C1=NO[C@@]2(C=C(Br)C3(OCCCO3)[C@H]3O[C@H]32)C1`, the composite z-score was 0.224 in experiment [1]; 0.0735 in [2]; -0.116 in experiment [3]; 1.05 in [4]; 0.282 in experiment [5]; -0.467 in [6]. Further, the composite z-score in experiment [7] came out at 0.646; in experiment [9], 0.248; in experiment [10] it was 0.0972. For the same compound, the z-score in [8] is 0.0274 (inactive).
In the case of `CC(C)=CCCC(C)=CCON=C1C[C@@H](O)[C@@H](O)[C@@H]2[C@@H]3C(=O)N(C(C)(C)C)C(=O)[C@@H]3CC[C@@H]12`, the composite z-score was 0.0454 in experiment [1]; 0.113 in experiment [2]; -0.0473 in experiment [3]; 0.257 in [4]; 0.0729 in [5]; -0.0925 in [6]. In addition, the values for the composite z-score in experiment [7], in experiment [9] and in experiment [10] were 0.184, 0.13 and -0.191, respectively. Further, the z-score in experiment [8] is -0.519 (inactive).
For `COc1ccc(O[C@@H]2[C@H](O)CO[C@H]2C=Cc2ccccc2)cc1`, the composite z-score in experiment [1] is -0.323; in experiment [2] it was 0.26; in experiment [3], -0.113; in experiment [4], 0.649; in experiment [5], -0.625; in [6], 0.0515. The composite z-score in [7] was -0.839; in [9], -0.367; in experiment [10], -0.0994. In addition, the z-score in [8] was -1.39 (inactive).
As for `COC(=O)CC=C[C@@H](C)[C@H](OCc1cccc(-c2ccccc2)c1)C1CCCCC1`, the composite z-score was -0.131 in experiment [1]; 0.0473 in [2]; -0.174 in [3]; -0.208 in [4]; 0.813 in experiment [5]; 0.654 in [6]. The values for the composite z-score in experiment [7], in experiment [9] and in experiment [10] were 0.359, -0.48 and 0.189, respectively. Besides, in [8], the z-score is 1.38 (inactive).
Regarding `CON=C[C@@H](C)[C@H](OCc1ccccc1)C(C)C`, the composite z-score in experiment [1] was 0.797; in experiment [2] it was 0.0789; in [3], -0.138; in experiment [4], -0.0499; in experiment [5] it was -0.12; in experiment [6], -0.575. Further, the composite z-score in experiment [7] is -0.502; in experiment [9], -0.0062; in [10], 0.0373. Further, in [8], the z-score was 0.538 (inactive).
Regarding `C=C(C)C(=O)OCC1CN2[C@@H](CC[C@@H](C)[C@@H]2c2ccc(Br)cc2)C(=O)O1` (stereo not given in full), the composite z-score in experiment [1] is -0.393; in experiment [2], 0.0802; in experiment [3] it was -0.15; in [4], 0.2; in experiment [5], 0.331; in [6], -0.0076. For the same compound, the values for the composite z-score in [7], in experiment [9] and in experiment [10] were 0.546, 0.444 and -0.21, respectively. Moreover, in experiment [8], the z-score was 1.11 (inactive).
Turning to `COC(=O)[C@@H]1CC[C@H](C)[C@@H](c2ccc(C)cc2)N1C(=O)c1ccc(C=NO[C@@H]2O[C@H](COC(C)=O)[C@@H](OC(C)=O)[C@H](OC(C)=O)[C@H]2OC(C)=O)cc1`, the composite z-score in [1] is -0.241; in experiment [2] it was 0.427; in experiment [3] it was -0.0985; in experiment [4] it was 0.514; in experiment [5], 0.527; in experiment [6], 0.0818. In addition, the composite z-score in experiment [7] worked out at 0.319; in [9] it was 0.337; in experiment [10] it was 0.0749. The z-score in [8] was 0.861 (inactive).
As for `CO[C@H]1COC(=O)[C@H](C)NC(=O)CC=C[C@@H](C)[C@H](OC)COC(=O)[C@@H](OCc2ccccc2)C=C[C@@H]1C`, the composite z-score is -0.628 in [1]; 0.996 in [2]; -0.0877 in experiment [3]; -0.299 in experiment [4]; -0.542 in experiment [5]; -0.954 in experiment [6]. Also, the composite z-score in [7] is -1.45; in [9], 0.0521; in experiment [10] it was -0.0994. The z-score in experiment [8] was -0.0754 (inactive).
For the compound `CO[C@H]1COC(=O)[C@@H](C)COC(=O)[C@@H](OCc2ccccc2)C=C[C@@H]1C`, the composite z-score is -0.133 in experiment [1]; -0.606 in experiment [2]; -0.121 in [3]; 0.206 in [4]; -0.663 in experiment [5]; -0.297 in experiment [6]. The composite z-score is -0.546 in [7], -0.155 in [9] and 0.0277 in experiment [10]. The z-score in [8] is -0.412 (inactive).
As to `C=Cc1ccc([C@H]2N[C@H](C(=O)O)CC[C@@H]2C)cc1`, the composite z-score in experiment [1] is -0.372; in experiment [2] it was 0.056; in experiment [3] it was -0.156; in experiment [4] it was 0.145; in experiment [5], -0.226; in experiment [6] it was -0.284. Besides, the composite z-score in experiment [7] is 0.564; in experiment [9] it was -0.0301; in [10], 0.0399. In addition, the z-score in experiment [8] was 1.35 (inactive).
`CCc1cc2c(nc1CC)CCN(CCC(C)=NOC[C@H]1O[C@H](c3ccccc3)C=C[C@@H]1Oc1ccc(OC)cc1)C2`: the composite z-score was 0.0529 in experiment [1]; 0.732 in experiment [2]; -0.178 in [3]; -0.147 in experiment [4]; -0.391 in [5]; 0.121 in experiment [6]. The figures for the composite z-score in experiment [7], in experiment [9] and in [10] were 0.734, 0.0567 and 0.12, respectively. Besides, the z-score in experiment [8] was 1.39 (inactive).
As to `O=C1CCCC=C1C(O)CCOC(c1ccccc1)(c1ccccc1)c1ccccc1` (stereo not given), the composite z-score is -0.282 in [1]; 0.422 in [2]; -0.144 in experiment [3]; 0.0954 in [4]; -0.0617 in experiment [5]; -0.229 in [6]. Moreover, the composite z-score in experiment [7] is -0.132; in experiment [9] it was -0.405; in [10] it was -0.069. In experiment [8], the z-score is -0.0611 (inactive).
For the compound `O=C(NN=C1C[C@@H](O)[C@@H](O)[C@@H]2[C@@H]3C(=O)N(C[C@@H]4CCCO4)C(=O)[C@@H]3CC[C@@H]12)OCc1ccccc1`, the composite z-score in [1] is -0.51; in experiment [2] it was 2.32; in experiment [3] it was -0.173; in experiment [4] it was -0.522; in experiment [5] it was -0.122; in experiment [6] it was -0.802. Moreover, the composite z-score in experiment [7] is 0.631; in experiment [9], -0.0104; in experiment [10], -0.0994. Moreover, the z-score in experiment [8] was -0.891 (inactive).
In the case of `CON=C[C@@H](NS(=O)(=O)c1ccc(C)cc1)[C@H](C)C=CCC(=O)OC`, the composite z-score in experiment [1] was -0.303; in experiment [2], 0.0827; in experiment [3], -0.125; in experiment [4], -0.224; in experiment [5], -0.98; in experiment [6] it was -0.23. Moreover, the composite z-score is 0.0812 in experiment [7], -0.371 in experiment [9] and -0.189 in [10]. For the same compound, in experiment [8], the z-score was 0.494 (inactive).
